# Screening data: PubChem BioAssay, National Center for Advancing Translational Sciences (NCATS)
# Only some compounds are listed: those with a hit (about 8.8% of all), similar ones and a draw of the others.
# IL1B secr inh – blocks inflammasome-driven IL-1 beta release | THP-1 LPS/ATP IL-1B secretion, AlphaLISA, 16 h; hits give low values | activity change, % at 57.5 µM | 360,000 compounds, 4.7% hits | AID 743279; in the data active = activity change below about -50%; inconclusive = mostly about -30% to -49%
#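 THP-1 cells pretreated 1 hr with compounds (up to 57.5 uM final), then stimulated with LPS (250 ng/mL final) plus ATP (1.25 mM final); secreted IL-1B measured by AlphaLISA after 16 hr, decreased signal indicating inhibition.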
# HT1080NT lethal – kills 2HG-producing HT-1080-NT fibrosarcoma cells; HT-1080-NT fibrosarcoma viability, CellTiter-Glo ATP luminescence, 48 h; 360,000 compounds, 1.6% hits; Potency, µM (titrated, usually from 46.1 µM), for the others: top-dose activity, negative = less viability, most hits filed as cytotoxic;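 also: NT is the 2HG producing partner of a matched IDH1 knockdown line; potency is read from the fitted curve at half-maximal effect; 0% = DMSO-treated cells and -100% = media-only wells without cells; nearly all actives have a fitted effect of over 55% in size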
#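 HT-1080-NT fibrosarcoma cells (2HG-overproducing), 750 cells/well in RPMI with 5% FBS, dosed after 2 h and incubated 48 h at 37C. CellTiter-Glo luminescence normalized to DMSO and no-cell wells; concentration-response curves fitted and classed.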
# KB-3-1 tox – kills parental KB-3-1 adenocarcinoma cells. KB-3-1 viability, CellTiter-Glo ATP luminescence, 72 h. Potency, µM (top dose mostly 46.1 µM), actives largely listed as cytotoxic. 400,000 compounds, 1.4% hits; also: potency is read from the fitted curve at half-maximal effect; nearly all actives have a fitted effect of over 60% in size
#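 Luminescent ATP read-out (CellTiter-Glo) measures survival of drug-naive KB-3-1 cells after 72 h compound exposure at 37 °C. Titration series was screened from lowest to highest concentration, with DMSO vehicle plates as background controls.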
# HT1080 IDH1KD tx – kills HT-1080 cells with IDH1 knockdown | HT-1080 IDH1 knockdown viability, ATP luminescence, 48 h | Potency, µM (top dose mostly 46.1 µM), for inactives: top-dose activity, negative = toxicity, most hits filed as cytotoxic | 360,000 compounds, 2% hits | AID 686971;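 also: potency is read from the fitted curve at half-maximal effect; 0% = DMSO wells and -100% = cell-free medium wells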
#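 % activity derives from luminescence (CellTiter-Glo), normalised to DMSO and no-cell wells. HT-1080-IDH1KD cells, 750/well, had 48 h compound exposure at 37 °C.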
# KB-V1 MDR tox – KB-V1 MDR subline cytotoxicity. KB-V1 MDR cells viability, CellTiter-Glo, 72 h. Potency, µM (series often up to 46.1 µM), usual class: cytotoxic. 400,000 compounds, 3.4% hits. AID 1347076; also: potency is read from the fitted curve at half-maximal effect; nearly all actives have a fitted effect of over 60% in size
#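 In this primary screen, KB-V1 cells overexpressing P-gp are incubated with library compounds (lowest to highest concentration) for 72 h at 37 degrees C before a luminescent ATP viability read.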
# * = called active by the depositor; i = inactive; ? = inconclusive; . = not tested or not shown; ! = not active in a repeat. Unless noted, calls follow the shape of the dose curve; as a rule, active = well fitted curve in the direction sought with a large enough effect; inconclusive = small, poorly fitted or top-dose-only effect, or another doubt; inactive = no such curve, though single readings can be large; an effect the other way counts as inactive or inconclusive. Unless noted, % is scaled to controls: 0 for no effect and ±100 for the full control effect.
SMILES,IL1B secr inh,HT1080NT lethal,KB-3-1 tox,HT1080 IDH1KD tx,KB-V1 MDR tox
NC(Cc1ccccc1)c1csc(Nc2nccc(C(F)(F)F)n2)n1 (stereo unspecified),-12,?,?,?,?
O=C(O)Cn1nc2c3c(cccc3c1=O)-c1ccccc1-2,-7,-2%,i,-1%,i
c1ccc(-c2cn(-c3ccccc3)c3ncnc(NCCCN4CCOCC4)c23)cc1,-86*,?,i,?,i
CCOc1ccc(C(=O)c2cc([N+](=O)[O-])ccc2N2CCOCC2)cc1,8,0.037µM*,0.029µM*,0.026µM*,?
CCOC(=O)c1cnc(SCc2ccccc2)nc1N,-14,-18%,i,0%,?
CCn1c(Cc2ccc(OC)cc2)nc2ccccc21,-51*,-8%,i,-12%,?
Cn1cc([C@]2(O)C(=O)Nc3ccc(OC(F)(F)F)cc32)c2ccccc21,0,?,i,?,i
COc1cccc(CNc2nc(NC(C)C)nc3ccsc23)c1OC,-81*,15µM*,i,-19%,i
CN1C(=O)/C(=C/c2coc3ccc(O)cc3c2=O)SC1=S,14,1%,i,3%,i
Cc1ccc(SCC2(O)CCN(S(=O)(=O)c3ccc(Cl)cc3)CC2)cc1,-18,-16%,?,-22%,?
O=C(Nc1ccccc1Br)c1ccccc1-c1ccccc1,13,?,7.3µM*,?,?
Cc1ccc(NC(=O)c2ccc(C(=O)c3ccccc3)cc2)nc1,-14,?,15µM*,?,?
CCCN1C(=O)c2[nH]nc(-c3ccccc3O)c2C1c1ccc(OCc2ccccc2)c(OC)c1 (stereo unspecified),.,.,21µM*,.,?
COC(=O)C1=CN(c2ccc3c(c2)OCO3)C(N)=C(C#N)C1c1ccc(-c2ccccc2)cc1 (stereo unspecified),68,5.2µM*,4.6µM*,3.3µM*,3.7µM*
S=C(NC1CCCC1)N1CCN(c2ccccn2)CC1,0,10%,i,26%,21µM*
O=S(=O)(Nc1ccccc1Br)c1cccc2cccnc12,11,-8%,i,-10%,i
CN(C)c1ccc(C(=O)OCC(=O)Nc2cccc(S(=O)(=O)N3CCCC3)c2)cc1,0,-1%,i,-2%,16µM*
O=S(=O)(c1cccc(F)c1)N1CCC(c2nc3ccccc3s2)CC1,.,.,i,.,i
O=C1CC(=C(c2ccccc2)c2ccccc2)C(=O)N1CCCCN1CCN(c2ccccc2)CC1,?,18µM*,21µM*,16µM*,?
O=C(OCc1cc(=O)n2nc(-c3cccs3)sc2n1)c1ccc(Cl)cc1,.,.,i,.,i
Cn1c(-c2ccccc2)cc2ccccc21,2,-1%,i,8%,i
COc1ccc(Nc2ncc(C(=O)Nc3cccc(OC)c3)c3ccccc23)cc1,.,.,i,.,i
CC(=O)n1c(Cl)c(NC(=O)CCl)c2ccccc21,-101*,5.6µM*,?,7.1µM*,i
O=S(=O)(/C=C/c1ccccc1)NCc1ccccc1Cl,-24,1%,i,0%,i
Clc1cccc(Cl)c1Cn1cnc(=NCc2ccco2)c2[nH]cnc21,?,-6%,i,?,8.2µM*
SMILES,IL1B secr inh,HT1080NT lethal,KB-3-1 tox,HT1080 IDH1KD tx,KB-V1 MDR tox
CCn1c(SCC(=O)Nc2ccccc2OC)nc2ccccc2c1=O,-72*,1%,i,-8%,?
O=C(NC[C@@H]1CCCO1)c1cccc2c1C(=O)c1ccc(Cl)cc1S2(=O)=O,-54*,-21%,i,2%,i
Cc1ccc(NS(=O)(=O)c2ccc(Cl)c(NC(=S)NC(=O)C3CCCCC3)c2)cc1Cl,-77*,?,i,?,i
O=c1cc(O)n(C2CCCCCC2)c(=O)[nH]1,9,10%,i,16%,?
Cn1c(=O)c2c(nc(N/N=C/c3ccncc3)n2Cc2ccccc2)n(C)c1=O,76,-9%,i,-11%,i
CCOc1ccc(N(C(=O)c2ccc(C)cc2)S(=O)(=O)c2ccc3c(c2)n(C)c(=O)n3C)cc1,.,.,i,.,i
CC1(C)CC(=O)C=C(C(=O)N2CCCC(C(=O)c3cccc(C(F)(F)F)c3)C2)O1 (stereo unspecified),-20,-5%,.,-5%,.
CCCn1nc(NS(=O)(=O)c2cccc3nonc23)c2cc3cccc(C)c3nc21,13,-25%,i,-2%,i
COc1cc2nc(Cl)nc(NC3CCN(Cc4ccccc4)CC3)c2cc1OC,.,0%,.,-2%,.
CCCCCCCCC(c1nc2ccccc2[nH]1)N1CCN=C1c1cc2ccccc2[nH]1 (stereo unspecified),-66*,?,?,?,?
O=C(c1ccc(COc2ccccc2Cl)o1)N1CCN(Cc2ccc3c(c2)OCO3)CC1,-13,?,i,?,i
CCOC(=O)c1c(N)sc2c(OCC)c(Br)ccc12,-24,?,i,?,i
COC(=O)C1=CN(c2ccc(F)cc2)C(N)=C(C#N)C1c1cccc(F)c1 (stereo unspecified),-16,?,?,23µM*,8.2µM*
NC(=O)CSc1ncc2c(n1)-c1ccccc1N(Cc1ccc(Cl)cc1)S2(=O)=O,.,.,i,.,i
O=C(C1CCN(S(=O)(=O)c2cccnc2)CC1)N1CCN(c2ccc(Cl)cc2)CC1,-13,?,13µM*,?,6.5µM*
COC(=O)c1cc2ccsc2n1CC(=O)Nc1cc(Cl)ccc1OC,-6,7.9µM*,?,?,?
CCC(=O)N1CCN(c2nc3ccccc3s2)CC1,-4,-9%,?,-10%,i
CCCc1ccc(-c2cc(C(=O)NN3CCOCC3)c3ccccc3n2)cc1,-56*,-8%,i,?,5.2µM*
